Compound activity: PubChem, The Scripps Research Institute Molecular Screening Center
hgDAF-12 ag: agonists of H. glycines DAF-12 nuclear receptor. HEK293 GAL4-hgDAF12 UAS-luciferase reporter, agonist luminescence; normalized to butyrate control. 1.8% of 370,000 active. activation, % at 6.8 µM;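 active means activation above a cutoff set at the mean of all screened compounds plus 3 SD, cut at about 10% in these data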;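 further: 0% = DMSO wells and 100% = sodium butyrate wells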
hcDAF12 agonist: activators of H. contortus DAF-12 nuclear receptor; HEK293 hcDAF-12 lit1-tk-luc reporter, luminescence; 0% DMSO, 100% Δ7-dafachronic acid; activation, % at 6.8 µM; 1.4% of 370,000 active; AID 652067;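 active means activation above the mean of all tested compounds plus 3 SD, cut at about 5.5% in these data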;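 further: 100% = response to 3 µM Δ7-dafachronic acid high control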
ssDAF-12 act: S. stercoralis DAF-12 activation, primary screen; HEK293 ssDAF-12/GRIP1 lit1-tk-luc reporter, luminescence; % of 3 µM dafachronic acid response; activation, % at 6.8 µM; 1% of 370,000 active;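 active means activation above the mean over all tested compounds plus 3 SD, cut at about 0.9% in these data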;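 further: 0% = DMSO-only wells and 100% = 3 µM delta7-dafachronic acid wells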
DAX1 inh-1: inhibits human nuclear receptor DAX1; P51843; HEK293 Gal4-DAX1 luciferase reporter, luminescence; inhibition, % at 6.75 µM; 0.99% of 340,000 active; AID 504766;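 active means inhibition above the mean over all tested compounds plus 3 SD, cut at about 4.2% in these data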;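 further: 0% = DAX1-transfected cells with DMSO and 100% = empty-vector control cells with DMSO; inhibition shows as a rise in luminescence from relieved DAX1 repression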
Target sequence (P51843 207-470 limits assumed): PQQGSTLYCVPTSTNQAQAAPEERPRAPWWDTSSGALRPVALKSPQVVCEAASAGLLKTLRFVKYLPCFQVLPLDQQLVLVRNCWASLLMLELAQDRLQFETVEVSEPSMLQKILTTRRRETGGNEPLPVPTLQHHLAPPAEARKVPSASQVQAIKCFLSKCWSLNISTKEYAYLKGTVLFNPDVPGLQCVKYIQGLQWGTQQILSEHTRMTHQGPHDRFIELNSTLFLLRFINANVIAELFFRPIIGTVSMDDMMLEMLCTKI
DAX1 inh-2: blocks DAX1 repression of SF-1 activated StAR promoter; AID 652010; HEK293T StAR-luciferase reporter, SF-1/DAX-1 repression relief; 1.1% of 370,000 active; inhibition, % at 6.8 µM;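 active means inhibition above the mean over all tested compounds plus 3 SD, cut at about 3.6% in these data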;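 further: 0% = DAX-1 cells with DMSO and 100% = cells lacking DAX-1 with DMSO; higher inhibition means more luminescence from relief of DAX-1 repression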
Numbers without * were called inactive; . = not tested or not shown. In the library only some 4.1% were active in any assay of this set; here they are far more common.

SMILES	hgDAF-12 ag	hcDAF12 agonist	ssDAF-12 act	DAX1 inh-1	DAX1 inh-2
COc1cccc(NC(=O)C(=O)NCCCN2CCCC2=O)c1	7.7	3.0	-0.2	2.4	3.8*
O=C(CSc1nnc(-c2ccccn2)n1-c1ccccc1)c1ccc2c(c1)OCO2	-2.4	-2.1	-1.7	.	-0.4
COc1ccc(-c2[nH]ncc2CN2CCCO2)cc1F	0.8	-0.9	-1.8	0.9	-0.3
Fc1cccc(CSc2nc3ccncc3[nH]2)c1	3.9	1.9	-0.8	1.2	4.4*
CCOc1cc(NC(=S)NC)c(OCC)cc1NC(=O)c1cccs1	-3.3	1.5	-1.4	5.0*	0.8
Cc1csc(NC(=O)c2ccc[nH]c2=O)n1	11.1*	1.1	-1.1	0.8	1.9
Cc1[nH]c2c([N+](=O)[O-])cccc2c1C	1.3	1.4	-1.2	4.2*	0.3
COc1ccc2nc(NC(=O)CSCc3c(C)noc3C)sc2c1	2.8	-1.4	-0.4	3.1	0.7
COc1ccc2nc(-c3ccccc3)[nH]c2c1	12.8*	4.9	-0.1	0.8	3.5
O=C(CSc1nc2ccccc2n1Cc1ccccc1)NN=Cc1c[nH]c2ccccc12	1.3	3.4	-0.6	.	-0.9
O=C(NCc1cccc(Cl)c1)c1ccc(-c2cccnc2)c2ccoc12	-2.3	-2.4	-1.5	.	-0.3
O=C(O)c1cccc(N/N=C/c2cccnc2)c1	6.2	1.9	2.3*	-3.4	1.8
COc1ccc(CNc2ccc3c(c2)ncn3-c2ccccc2OC)cc1	1.1	-1.9	-0.8	0.5	-0.4
CN(C)CCCNc1cc(-c2ccccc2)nc2cc(-c3cccc(F)c3)nn12	2.4	0.5	-0.4	1.1	-0.3
COCCCNC(=O)c1cc2c(-c3cccc(OC)c3)nn(C)c2s1	-1.0	-1.8	-0.8	-0.1	-0.6
Cc1cccc(NC(=S)N/N=C/c2c[nH]c3ccccc23)c1	14.3*	0.4	-0.3	-1.2	-0.5
Clc1nnc(NN=C2CCCC2)c2ccccc12	3.6	4.0	1.3*	4.0	0.1
CCSc1nnc(-c2ccco2)n1C	-2.2	1.2	0.7	.	1.2
Brc1ccccc1OCCCn1cnc2ccccc21	11.3*	4.8	-0.2	3.0	2.2
COc1ccc(-n2c(COc3ccc(Cl)cc3)nnc2SCc2nc3ccccc3[nH]2)cc1	-0.7	-2.4	-1.5	.	-0.5
CC1CCN(C(=O)c2cc(-c3ccco3)on2)CC1	7.6	3.6	0.2	0.3	0.8
O=C(Cn1cc2c(n1)CCCCC2)N1CCc2ccccc21	3.4	6.3*	0.2	1.9	0.6
COC(=O)[C@@]12CCCCC=C1N(CCc1ccc(Cl)cc1)C(=O)[C@H]2CC(=O)NCCc1ccccc1OC	-3.2	-2.5	-0.8	.	-0.5
CCOc1ccc(NC(=O)c2[nH]c(C)c(C(C)=O)c2C)cc1	0.8	-1.4	-0.8	-0.2	0.0
CCOc1ccc(/C=C2\SC(=S)N(N3C(=O)C4CC4C3=O)C2=O)cc1 (centres undefined)	2.0	5.7*	-1.6	-0.5	0.6
SMILES	hgDAF-12 ag	hcDAF12 agonist	ssDAF-12 act	DAX1 inh-1	DAX1 inh-2
Cc1cc(C(=O)CSc2nc3ccccc3[nH]2)c(C)n1C	10.9*	5.5	1.1*	0.5	3.7*
COc1ccc2c(C)cc3nncn3c2c1	-0.4	1.2	-0.7	4.2*	0.0
COc1cc(C=O)ccc1OCc1ccccc1Br	5.0	6.2*	-0.4	-0.9	1.4
Cc1ccccc1NC(=O)NCCc1ccc(Cl)cc1	5.3	0.2	0.3	0.1	0.2
O=C(/C=C/c1ccc([N+](=O)[O-])cc1)NCc1ccccn1	3.6	-1.4	-1.1	-0.5	-0.9
Cc1occc1C(=O)Nc1ccc(S(N)(=O)=O)cc1	-1.2	-0.7	-1.7	5.6*	0.9
COc1cc(/C=C/c2ccc3cccc(O)c3n2)cc(Br)c1OC	11.5*	0.5	-0.2	1.7	0.5
COc1ccccc1Cc1c(-c2ccco2)nc2ccc(C)cn12	5.1	1.3	-0.2	.	1.1
N#CCc1nc2n(n1)Cc1ccccc1-2	-1.5	-0.1	-0.6	0.2	-0.1
COc1cccc(-c2cc(CNC(=O)[C@H]3O[C@@H](n4cnc(C(N)=O)n4)[C@H](O)[C@@H]3O)no2)c1	0.3	-1.0	-0.5	.	2.2
COc1ccc(OC)c(C2NC(=O)NC(C)=C2C(=O)OCc2ccccc2)c1 (centres undefined)	-2.4	-2.4	-1.6	-1.1	0.3
C=CCOc1ccc(CNc2ccc(NC(=O)CCC)cc2)cc1OCC	3.1	-2.2	-1.9	4.5*	-0.8
O=C(Cc1c[nH]c2ccccc12)Nc1ccc(Nc2cccnc2)c(-c2cccc(Cl)c2)c1	-4.5	-0.7	-1.6	.	-1.0
O=C(COc1ccccc1)NNc1nc2ccccc2s1	-9.3	-3.2	-2.1	6.5*	-1.6
Cc1ccc(S(=O)(=O)N(C)[C@H]2C[C@H]3c4cc(-c5ccc6c(c5)OCO6)ccc4CCN3C[C@H]2[C@H](C)O)cc1	-3.1	-0.6	-0.7	.	0.6
COc1ccc(N(C(=O)c2snc(C(N)=O)c2N)C(C(=O)NC2CCCC2)c2cc(OC)ccc2OC)cc1 (centres undefined)	-3.9	-2.3	-1.4	-2.4	-0.4
CCOc1cccc(Cc2c[nH]c(=O)[nH]c2=O)c1	-2.8	-1.0	-0.9	1.1	0.1
CN1C(=O)/C(=C/c2ccc(OCc3cccc(F)c3)cc2)NC1=S	-0.9	-0.7	1.4*	0.2	0.1
COc1ccc(NC(=O)CSc2nnc3ccc(-c4cccnc4)nn23)cc1OC	3.2	-0.3	-0.5	1.4	-3.3
Cn1c2ccc(F)cc2c2nnc(SCCN3CCOCC3)nc21	2.2	5.5	1.1*	1.6	0.6
C=C1c2ccccc2O[C@H](C(=O)OCC)[C@@H]1C1CCCCC1	1.3	1.6	-1.0	-1.3	4.1*
Cn1c(/N=C/c2ccc3c(c2)OCO3)nc2ccccc21	1.0	5.9*	-0.6	0.0	-0.3
CCOC(=O)C1=CC[C@@H](c2ccccc2)C(C#N)(C#N)[C@H]1/C=C/c1ccccc1	-3.2	-2.6	-0.4	.	-0.8
O=C(Nc1ccc(-c2cn3ccsc3n2)cc1)C1CC1	9.5	1.9	0.0	0.4	2.5
O=C(c1cccs1)N(C(=O)c1cccs1)c1ccc(Br)cn1	9.8	2.8	0.0	1.6	1.5
O=C(COc1ccc(Cl)cc1Cl)NC(=O)N1CCCCC1	12.2*	2.0	0.3	2.1	2.4
Cc1[nH]nc(Nc2ccc(Br)cc2)c1[N+](=O)[O-]	11.9*	3.9	1.3*	5.6*	1.1
O=C(CSc1ccc2nc(-c3ccccc3)cn2n1)NCC1CCCO1 (centres undefined)	3.7	1.4	-0.2	-0.1	1.0
